# From PubChem BioAssay AID1159580 (chemical genetic matrix, 2015)
# Several values for one entry are separate records, joined by “and”; a condition that tells them apart may be missing. Equal values may be shown once. Among all 5,500 compounds or so, about 2,000 (36%) were called active. Inconclusive results (about 18%) are left out. No stated cut-off is given here; in the data, active means normalized growth mostly below about 0.91 (no sharp cut-off); inconclusive means no clear call, values can overlap the other calls; inactive means mostly above about 0.92. Some of the results follow.
# Test: chemical genetic growth profiling, strain panel (AID 1159580);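 further: tested at 20 µM; growth read once vehicle control cultures reached saturation at 30 °C; 1 = growth at the plate median or of vehicle wells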
# Conditions: S. cerevisiae deletion strains, growth OD
compound,measurement,setting,value
CN(C)CCCN1c2ccccc2CCc2ccc(Cl)cc21,normalized growth,"locus YAL013W, strain DEP1, stronger effect = lower value",0.92 (inactive) and 0.962 (inactive)
same,normalized growth,"locus YAL021C, strain ccr4, stronger effect = lower value",0.899 (active)
same,normalized growth,"locus YAL026C, strain drs2, stronger effect = lower value",0.77 (active)
same,normalized growth,"locus YAL030W, strain snc1, stronger effect = lower value",1 (inactive)
same,normalized growth,"locus YAL040C, strain CLN3, stronger effect = lower value",1.02 (inactive)
same,normalized growth,"locus YBL061C, strain skt5, stronger effect = lower value",1.01 (inactive)
same,normalized growth,"locus YBR009C, strain hhf1, stronger effect = lower value",0.944 (inactive)
same,normalized growth,"locus YBR021W, strain FUR4, stronger effect = lower value",0.561 (active)
same,normalized growth,"locus YBR023C, strain chs3, stronger effect = lower value",1.01 (inactive)
same,normalized growth,"locus YBR171W, strain sec66, stronger effect = lower value",0.99 (inactive)
same,normalized growth,"locus YBR229C, strain ROT2, stronger effect = lower value",0.975 (inactive)
same,normalized growth,"locus YBR231C, strain swc5, stronger effect = lower value",1.01 (inactive)
same,normalized growth,"locus YBR279W, strain paf1, stronger effect = lower value",0.996 (inactive)
same,normalized growth,"locus YCL011C, strain gbp2, stronger effect = lower value",0.984 (inactive)
same,normalized growth,"locus YCL016C, strain dcc1, stronger effect = lower value",0.994 (inactive)
same,normalized growth,"locus YCL029C, strain bik1, stronger effect = lower value",1 (inactive)
same,normalized growth,"locus YCL061C, strain MRC1 (second series), stronger effect = lower value",0.999 (inactive)
same,normalized growth,"locus YCL061C, strain MRC1, stronger effect = lower value",1 (inactive)
same,normalized growth,"locus YCL069W, strain vba3, stronger effect = lower value",1 (inactive)
same,normalized growth,"locus YCR088W, strain abp1, stronger effect = lower value",1 (inactive)
same,normalized growth,"locus YDL005C, strain med2, stronger effect = lower value",1.03 (inactive)
same,normalized growth,"locus YDL035C, strain GPR1, stronger effect = lower value",0.824 (active)
same,normalized growth,"locus YDL040C, strain nat1, stronger effect = lower value",0.998 (inactive)
same,normalized growth,"locus YDL074C, strain BRE1, stronger effect = lower value",0.674 (active)
same,normalized growth,"locus YDL101C, strain DUN1, stronger effect = lower value",0.977 (inactive)
same,normalized growth,"locus YDL134C, strain PPH21, stronger effect = lower value",0.812 (active)
same,normalized growth,"locus YDL185W, strain tfp1, stronger effect = lower value",0.984 (inactive)
same,normalized growth,"locus YDL192W, strain arf1, stronger effect = lower value",0.933 (inactive)
same,normalized growth,"locus YDR001C, strain nth1, stronger effect = lower value",1.01 (inactive)
same,normalized growth,"locus YDR069C, strain doa4, stronger effect = lower value",0.919 (inactive)
same,normalized growth,"locus YDR101C, strain arx1, stronger effect = lower value",1 (inactive)
same,normalized growth,"locus YDR137W, strain rgp1, stronger effect = lower value",1.21 [resistant] (active)
same,normalized growth,"locus YDR150W, strain NUM1, stronger effect = lower value",1.01 (inactive)
same,normalized growth,"locus YDR159W, strain sac3, stronger effect = lower value",1.04 (inactive)
same,normalized growth,"locus YDR162C, strain NBP2, stronger effect = lower value",0.725 (active)
same,normalized growth,"locus YDR195W, strain ref2",1.07 (inactive)
same,normalized growth,"locus YDR297W, strain sur2, stronger effect = lower value",1.01 (inactive)
same,normalized growth,"locus YDR318W, strain mcm21, stronger effect = lower value",0.978 (inactive)
same,normalized growth,"locus YDR334W, strain swr1, stronger effect = lower value",1.01 (inactive)
same,normalized growth,"locus YDR335W, strain msn5, stronger effect = lower value",1 (inactive)
same,normalized growth,"locus YDR388W, stronger effect = lower value",0.825 (active)
same,normalized growth,"locus YDR392W, strain spt3, stronger effect = lower value",0.93 (inactive)
same,normalized growth,"locus YDR502C, strain sam2, stronger effect = lower value",0.963 (inactive)
same,normalized growth,"locus YEL003W, strain gim4, stronger effect = lower value",0.984 (inactive)
same,normalized growth,"locus YEL037C, strain rad23, stronger effect = lower value",1 (inactive)
same,normalized growth,"locus YEL061C, strain CIN8 (second series), stronger effect = lower value",1.01 (inactive)
same,normalized growth,"locus YEL061C, strain CIN8, stronger effect = lower value",0.99 (inactive)
same,normalized growth,"locus YER002W, strain NOP16, stronger effect = lower value",1.08 (inactive)
same,normalized growth,"locus YER015W, strain faa2, stronger effect = lower value",0.972 (inactive)
same,normalized growth,"locus YER016W, strain bim1, stronger effect = lower value",1 (inactive)
same,normalized growth,"locus YER110C, stronger effect = lower value",0.999 (inactive)
same,normalized growth,"locus YER111C, strain swi4, stronger effect = lower value",0.994 (inactive)
same,normalized growth,"locus YER155C, strain BEM2 (second series), stronger effect = lower value",1.01 (inactive)
same,normalized growth,"locus YER155C, strain BEM2, stronger effect = lower value",1 (inactive)
same,normalized growth,"locus YER167W, strain BCK2, stronger effect = lower value",0.952 (inactive)
same,normalized growth,"locus YFR010W, strain ubp6, stronger effect = lower value",0.882 (active)
same,normalized growth,"locus YGL078C, strain dbp3, stronger effect = lower value",0.989 (inactive)
same,normalized growth,"locus YGL086W, strain mad1, stronger effect = lower value",0.967 (inactive)
same,normalized growth,"locus YGL167C, strain pmr1, stronger effect = lower value",1 (inactive)
same,normalized growth,"locus YGL173C, strain kem1, stronger effect = lower value",0.967 (inactive)
same,normalized growth,"locus YGL227W, strain vid30, stronger effect = lower value",0.993 (inactive)
same,normalized growth,"locus YGL240W, strain doc1, stronger effect = lower value",1 (inactive)
same,normalized growth,"locus YGL248W, strain PDE1, stronger effect = lower value",0.917 (inactive)
same,normalized growth,"locus YGL253W, strain hxk2, stronger effect = lower value",0.971 (inactive)
same,normalized growth,"locus YGR135W, strain pre9, stronger effect = lower value",0.784 (active)
same,normalized growth,"locus YGR252W, strain gcn5, stronger effect = lower value",0.527 (active)
same,normalized growth,"locus YHR013C, strain ard1, stronger effect = lower value",0.852 (inactive)
same,normalized growth,"locus YHR027C, strain rpn1, stronger effect = lower value",0.915 (active)
same,normalized growth,"locus YHR030C, strain SLT2, stronger effect = lower value",0.876 (active) and 1 (inactive)
same,normalized growth,"locus YHR079C, strain IRE1 (second series), stronger effect = lower value",0.992 (inactive)
same,normalized growth,"locus YHR079C, strain IRE1, stronger effect = lower value",0.981 (inactive)
same,normalized growth,"locus YHR094C, strain hxt1, stronger effect = lower value",0.993 (inactive)
same,normalized growth,"locus YHR129C, strain ARP1, stronger effect = lower value",0.986 (inactive)
same,normalized growth,"locus YHR142W, strain chs7, stronger effect = lower value",0.977 (inactive)
same,normalized growth,"locus YHR200W, strain rpn10, stronger effect = lower value",0.998 (inactive)
same,normalized growth,"locus YIL066C, strain RNR3, stronger effect = lower value",0.836 (active)
same,normalized growth,"locus YIL073C, strain SPO22, stronger effect = lower value",0.79 (inactive)
same,normalized growth,"locus YIL125W, strain kgd1, stronger effect = lower value",0.993 (inactive)
same,normalized growth,"locus YIR030C, strain dcg1, stronger effect = lower value",0.995 (inactive)
same,normalized growth,"locus YJL092W, strain hpr5, stronger effect = lower value",1.01 (inactive)
same,normalized growth,"locus YJL095W, strain BCK1 (second series), stronger effect = lower value",0.997 (inactive)
same,normalized growth,"locus YJL095W, strain BCK1, stronger effect = lower value",0.696 (active) and 0.99 (inactive)
same,normalized growth,"locus YJL115W, strain asf1, stronger effect = lower value",0.997 (inactive)
same,normalized growth,"locus YJL129C, strain trk1, stronger effect = lower value",1.02 (inactive)
same,normalized growth,"locus YJL134W, strain LCB3, stronger effect = lower value",0.991 (inactive)
same,normalized growth,"locus YJL154C, strain vps35, stronger effect = lower value",1 (inactive)
same,normalized growth,"locus YJL164C, strain tpk1, stronger effect = lower value",0.993 (inactive)
same,normalized growth,"locus YJL166W, strain qcr8, stronger effect = lower value",0.957 (inactive)
same,normalized growth,"locus YJL168C, strain set2, stronger effect = lower value",0.993 (inactive)
same,normalized growth,"locus YJL187C, strain SWE1 (second series), stronger effect = lower value",0.887 (inactive)
same,normalized growth,"locus YJL187C, strain SWE1, stronger effect = lower value",1 (inactive)
same,normalized growth,"locus YJR043C, strain POL32, stronger effect = lower value",1.01 (inactive)
